Measurements taken from PubChem BioAssay AID504834 (National Center for Advancing Translational Sciences (NCATS), 2011).
About 22,000 (6.9%) of roughly 320,000 compounds were called active. Where a call stands in place of a potency, no number is given. Inconclusive results (about 27%) are left out. Calls follow the shape of the dose curve; as a rule, active = well fitted inhibition curve with a large enough effect; inconclusive = small, poorly fitted or top-dose-only effect, or another doubt; inactive = no such curve, though single readings can be large or run the other way. Only a selection was taken, and actives are over-represented in it overall.

experiment: Primary qHTS for delayed death inhibitors of the malarial parasite plastid, 96 hour incubation; conditions: P. falciparum luciferase reporter growth; series mostly up to 28.7 µM
How it was run: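 Compounds incubated with erythrocytes infected by luciferase-expressing P. falciparum (2% hematocrit, 0.05% parasitemia final) for 96 hours, 37 C in 5% CO2. Growth inhibition scored as decreased luciferase luminescence.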
Potency is read from the fitted curve at half-maximal effect.

SMILES | Potency
CC(=O)N(CC1CCCO1)C1(C(=O)NC2CCCC2)CCCCC1 (stereo not drawn) | 10.4 µM (active)
COc1ccc(C)cc1N(C(=O)Cn1nnc(-c2ccc(C)o2)n1)C(C(=O)NC1CCCC1)c1ccncc1 (stereo not drawn) | 8.28 µM (active)
CCCCOc1ccc(CSC(=N)N)cc1[N+](=O)[O-] | 2.33 µM (active)
O=C(Nn1cnc2ccccc2c1=O)c1ccc(F)cc1Cl | 11.7 µM (active)
COc1ccc(-c2csc(NC(=O)COC(=O)c3ccc(Br)o3)n2)cc1 | inactive
C=CCNc1scc(-c2ccccc2)[n+]1CC=C | inactive
COc1ccc(F)cc1C(=O)COC(=O)c1n[nH]c(=O)c2ccccc12 | inactive
Cc1cc(C(=O)COC(=O)c2cccs2)c(C)n1-c1c(C)n(C)n(-c2ccccc2)c1=O | inactive
OC1CCCN(c2ncnc3c2nnn3Cc2c(F)cccc2Cl)C1 (stereo not drawn) | inactive
CC(C)[C@H](NC(=O)N1CCn2c1nc1ccccc12)C(=O)NC1CC1 | inactive
Cn1c(=NC(=O)c2cnccn2)sc2ccccc21 | 11.7 µM (active)
O=C(CSc1ccc(-c2ccco2)nn1)NCc1ccc2c(c1)OCO2 | inactive
Nc1c(C(=O)OCC(=O)Nc2ccc(OC(F)F)cc2)[nH]c(=O)[nH]c1=O | inactive
O=C(NCc1ccco1)/C(=C\c1cccc([N+](=O)[O-])c1)NC(=O)c1ccco1 | inactive
COc1cc(NS(=O)(=O)c2ccc(NC(=O)c3ccc([N+](=O)[O-])cc3)cc2)ncn1 | inactive
Cc1ccc(NC(=O)COc2ccc(/C=C3/NC(=O)NC3=O)cc2)cc1 | inactive
COc1ccccc1N1CCN(C(=O)c2ccc(S(=O)(=O)N3CCCCC3)cc2)CC1 | inactive
O=C(CN1CCN(c2ccccn2)CC1)Nc1ccc(Br)cc1 | inactive
O=C(Nc1ccc(N2CCN(C(=O)C3CC3)CC2)cc1)c1cccs1 | inactive
CC(C)=NN1C(=O)c2ccccc2NC1(C)C | inactive
CCc1cccc(CC)c1NC(=S)NCc1ccc2[nH]c(C)cc2c1 | 2.62 µM (active)

SMILES | Potency
CC(=O)c1ccc(NC(=O)C2CCCN2S(=O)(=O)c2cccs2)cc1 (stereo not drawn) | inactive
COc1ccc(C(=O)NCc2nnc(SCCOc3ccccc3)n2C)cc1 | inactive
CC(=O)COc1ccc2c(-c3ccccc3)cc(=O)oc2c1 | inactive
COc1ccc(CCn2c(=N)c(C(=O)NCc3ccco3)cc3c(=O)n4cccc(C)c4nc32)cc1 | 0.586 µM (active)
COc1ccc(N(CC(=O)NC2CCCCC2)S(=O)(=O)c2c(C)[nH]c(=O)[nH]c2=O)cc1 | 5.86 µM (active)
Cc1nc2cccnc2nc1C | inactive
Cc1cc(Br)ccc1NC(=O)CN(C)C(=O)CN1C(=O)NC2(CCCC2)C1=O | inactive
COc1cccc(S(=O)(=O)NCc2ccc(C(=O)NCc3ccccn3)cc2)c1 | 2.94 µM (active)
CCOC(=O)C1CCN(c2ncnc3c2oc2ccc(Br)cc23)CC1 | 13.1 µM (active)
O=C(NCc1ccc2c(c1)OCO2)c1sccc1Br | inactive
NC(=S)Nc1c(Cl)cccc1Cl | inactive
COCCCC1CCN(C(=O)C2CCC(=O)N(C3CCCCCC3)C2)CC1 (stereo not drawn) | inactive
CCN(CC)S(=O)(=O)c1cc(C(=O)Nc2cc(S(=O)(=O)N3CCOCC3)ccc2N2CCCC2)ccc1F | 2.62 µM (active)
Cc1ccc(OCC(=O)NCCCNC(=O)c2cccnc2)cc1C | inactive
O=C(NCc1cccnc1)C12CC3CC(CC(C3)C1)C2 | inactive
COc1ccc(OC)c(C(O)c2nc3ccccc3n2C)c1 (stereo not drawn) | inactive
CN(C)CCCN(C(=O)COc1ccccc1)c1nc2c(Cl)cccc2s1 | inactive
O=C(O)CN1c2cccc3cccc(c23)S1(=O)=O | inactive
Clc1ccc(C(Cn2ccnc2)OCc2ccsc2Cl)c(Cl)c1 (stereo not drawn) | 6.75 µM (active)
Cc1ccsc1C(=O)NC1CCCCC1C (stereo not drawn) | inactive
O=c1[nH]c(NCCO)nnc1Cc1ccc(Cl)cc1 | inactive

SMILES | Potency
COc1ccc(C(C(=O)NC(C)(C)C)N(C(=O)Cn2nnc3ccccc32)c2ccc(C(C)=O)cc2)cc1O (stereo not drawn) | inactive
CC1CC(C)CN(C(=O)C2CC(=O)N(c3ccc(F)cc3)C2)C1 (stereo not drawn) | inactive
CCC(=O)Nc1ccc2nn(-c3ccc(F)cc3)nc2c1 | inactive
CCOC(=O)CC(=O)CSc1nc(-c2ccccc2)cc(-c2ccc(Cl)cc2)c1C#N | 7.38 µM (active)
CC(=O)Nc1cccc([N+](=O)[O-])c1 | inactive
Cc1ccc(F)cc1S(=O)(=O)Nc1cccc(C(=O)N2CCCC(C(N)=O)C2)c1 (stereo not drawn) | inactive
Cc1ccc(Cn2c(SCC(=O)N/N=C/c3ccccc3OCC(=O)O)nc3ccccc32)cc1 | inactive
C=CCn1c(SCC(=O)NC)nnc1C12CC3CC(CC(C3)C1)C2 | 11.7 µM (active)
COc1ccc(NC(=O)CSc2nc(SC)ns2)c(OC)c1 | inactive
Cc1ccc(S(=O)(=O)N2[C@@H](c3ccccc3F)C(C(=O)O)=CC[C@H]2c2ccc(Cl)cc2)cc1 | inactive
O=C(c1c(F)cccc1F)N1CCN(c2ncc(Br)cn2)CC1 | inactive
O=C(COC(=O)CCc1ccc(S(=O)(=O)N2CCOCC2)cc1)Nc1cccc(Cl)c1 | inactive
O=C(NCc1cccnc1)Nc1ccccc1F | inactive
COc1ccccc1CNS(=O)(=O)c1cc(C(=O)NCc2ccccn2)c(Cl)cc1Cl | inactive
O=C(Nc1ccc(F)cc1)C1CCCN(S(=O)(=O)c2ccc(-n3cnnn3)cc2)C1 (stereo not drawn) | inactive
CCN(CC)CCNC(=O)c1cc(S(C)(=O)=O)ccc1OC | inactive
CN(CC(=O)NCc1ccc(Cl)cc1)S(=O)(=O)c1cccs1 | inactive
CCCCn1c(N)c(N(CC(C)C)C(=O)c2cccc(S(=O)(=O)N3CCN(C(C)=O)CC3)c2)c(=O)[nH]c1=O | inactive
CCOC(=O)N1CCN(Cc2nc3cc(NC(C)=O)ccc3n2C)CC1 | inactive
Cc1ccccc1N1CCN(CCCN2C(=O)C3CCCCN3C2=O)CC1 (stereo not drawn) | inactive
CCCN1C2CCCC1CC(NC(=O)NC13CC4CC(CC(C4)C1)C3)C2 (stereo not drawn) | inactive
